p53 reactivator: qHTS assay for re-activators of p53 using a Luc reporter; H1299 p53-A138V BP100-luciferase reporter, luminescence, 24 h; Potency, µM (titrated, usually from 92.2 µM), without a hit: at the top dose activity change, positive = activation, usual class: activators; 320,000 tested, 0.063% active; AID 504706, 2011; note: % of control where 0% means no effect; nearly all actives have a fitted effect of over 45% in size
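p53-null H1299 cells stably carrying temperature-sensitive p53-A138V and a BP100-luciferase reporter were pinned with compounds (4-point, 1:5 series) and held 24 hrs at 37 deg C. Luminescence was read 10 min after detection reagent.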
ELG1 genotox: qHTS screen for small molecules that induce genotoxicity in human embryonic kidney (HEK293T) cells expressing luciferase-tagged ELG1; HEK293T ELG1-luciferase reporter, luminescence, 16 h; Potency, µM (top dose mostly 46 µM), for the others: top-dose activity change, positive = activation, hits mostly activators; 330,000 tested, 1.3% active; AID 504466, 2011; note: % of control where 0% means no effect; nearly all actives have a fitted effect of over 60% in size
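Genotoxicity was scored as increased ELG1-luciferase reporter signal, measured by ONE-Glo luminescence (30 min, room temperature). Compound or vehicle exposure of the HEK293T reporter cells lasted 16 hr at 37°C.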
NPC1 prom act: qHTS Assay for NPC1 Promoter Activators | Huh7 NPC1 promoter luciferase reporter, 24 h | Potency, µM (titrated, usually from 9.22 µM), for inactives: at the highest dose activation, usual class: activators | 320,000 tested, 2.4% active | AID 485313, 2010; note: % of control where 0% means no effect; nearly all actives have a fitted effect of over 60% in size
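Quantitative HTS used a cell-based reporter: Huh7 cells stably bearing the NPC1 promoter upstream of luciferase were treated with compounds for 24 h, and promoter activation was read as luminescence.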
FLuc counter: qHTS profiling assay for firefly luciferase inhibitor/activator using purifed enzyme and Km concentrations of substrates (counterscreen for miR-21 project). purified FLuc, Km substrates, luminescence inhibition. Potency, µM (highest dose often 57.5 µM), without a hit: top-dose activity change, negative = inhibition, usual class: inhibitors. 360,000 tested, 6.9% active. AID 588342, 2011;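 note: plate controls were vehicle for no effect and reference inhibitor for full effect; nearly all actives have a fitted effect of over 55% in size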
Target sequence (P08659 whole entry, looked up): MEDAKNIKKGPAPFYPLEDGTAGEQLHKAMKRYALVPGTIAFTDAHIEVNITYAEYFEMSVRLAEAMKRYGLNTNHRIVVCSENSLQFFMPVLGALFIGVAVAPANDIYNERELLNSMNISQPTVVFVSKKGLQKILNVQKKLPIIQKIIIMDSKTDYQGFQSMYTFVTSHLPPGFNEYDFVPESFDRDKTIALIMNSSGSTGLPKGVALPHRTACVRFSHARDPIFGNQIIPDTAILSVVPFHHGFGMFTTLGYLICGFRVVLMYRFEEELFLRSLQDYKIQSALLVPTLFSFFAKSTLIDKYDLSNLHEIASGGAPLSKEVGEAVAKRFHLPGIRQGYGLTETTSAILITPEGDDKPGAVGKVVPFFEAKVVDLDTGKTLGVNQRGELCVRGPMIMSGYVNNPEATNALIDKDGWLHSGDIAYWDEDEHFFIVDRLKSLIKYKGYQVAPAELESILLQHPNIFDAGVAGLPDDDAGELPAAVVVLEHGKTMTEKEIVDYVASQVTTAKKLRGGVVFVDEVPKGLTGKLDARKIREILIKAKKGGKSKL
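Purified P. pyralis luciferase (10nM final) with 10uM D-luciferin and 10uM ATP (Km levels) in 50mM Tris acetate pH 7.5, 10mM Mg acetate, 0.01% Tween-20, 0.05% BSA; qHTS 6-point titration, ~60 µM downward; luminescence read.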
SMN2 splice enh: qHTS Assay for Enhancers of SMN2 Splice Variant Expression; 210,000 tested, 2.8% active; HEK293 SMN2-luciferase splicing reporter, luminescence, 30-36 h; Potency, µM (titrated, usually from 46.1 µM), for inactives: at the highest dose activity change, positive = activation, actives largely listed as activators; note: % of control where 0% means no effect; nearly all actives have a fitted effect of over 55% in size
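HEK293 cells carry an SMN2 minigene-luciferase reporter in which exon 7 inclusion puts luciferase in frame. Cells were seeded at 2000 cells/well, attached for 10-12 hours, then exposed to compounds for 30-36 hours at 37C before ONE-Glo luminescence.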
Rab9 promoter act: qHTS Assay for Rab9 Promoter Activators | Huh7 Rab9 promoter-luciferase reporter, luminescence, 24 h | Potency, µM (titrated, usually from 9.22 µM), for the others: at the highest dose activation, negative = inhibition, hits mostly activators | 320,000 tested, 2.8% active; note: % of control where 0% means no effect; nearly all actives have a fitted effect of over 60% in size
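Stable Rab9-luc Huh7, 1500 cells/well, 2 h settle; cmpd in DMSO, 24 h, 37 °C/5% CO2; luciferase reagent 10 min RT; luminescence.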
* = called active by the depositor; ? = inconclusive; / = not tested or not shown; [ ] = remark or other dose. Hits are enriched below; roughly 7.3% of the tested compounds scored in any of these assays. Calls come from the whole dose curve; as a rule, active = well fitted curve in the direction sought with a large enough effect; inconclusive = small, poorly fitted or top-dose-only effect, or another doubt; inactive = no such curve, though single readings can be large; an effect the other way counts as inactive or inconclusive. Potency is the fitted concentration of half-maximal effect.

SMILES	p53 reactivator	ELG1 genotox	NPC1 prom act	FLuc counter	SMN2 splice enh	Rab9 promoter act
Nc1nc(-c2ccccc2)c(-c2ccccc2)o1	1%	-2%	-3%	5%	/	-2%
COc1ccc(NC(=O)Cn2c(=O)oc3cc(S(=O)(=O)NC4CCCC4)ccc32)cc1OC	/	/	/	-7%	/	/
Nc1nc(SCC(=O)NCCOCCO)nc2sc3c(c12)CCCC3	1%	5%	-2%	27µM*	/	0%
COc1cccc(CNC(=O)c2ccc(CN3CC(=O)N4CCCCC4C3=O)cc2)c1 (stereo unspecified)	/	/	/	-6%	/	/
CCc1ccc(OC(=O)c2cncc(Br)c2)cc1	4%	1%	0%	6µM*	/	-7%[1.84 µM]
C=CCc1c(C)nc2cc(-c3ccc(C)cc3)[nH]n2c1=O	/	1.8µM*	1.6µM*	3µM*	/	?
CC(=O)c1ccc(NC(=O)c2cnn3ccccc23)cc1	21%	1.3µM*	0.35µM*	5.4µM*	-37%	0.35µM*
O=C(COc1ccc(Br)cc1CNCCCN1CCOCC1)Nc1ccccc1	-15%	-4%	0%	-3%	-13%	-2%
COc1cc(C2c3c(-c4ccccc4O)n[nH]c3C(=O)N2Cc2ccco2)ccc1OCC(C)C (stereo unspecified)	/	/	/	-16%	-26%	/
CCOC(=O)c1cc(S(=O)(=O)NCc2ccccc2)[nH]n1	/	/	/	-13%	/	/
Nc1ccc(N=Nc2ccccc2)c(N)c1	/	/	/	/	28µM*	/
O=C(c1ccc(-c2ccccc2)cc1)N1CCCC1	5%	?	1%	?	-2%	11%
Cc1ccc(-c2cc(C(=O)Nc3ccncc3)c3ccccc3n2)cc1	6%	0%	-3%	11µM*	/	0%
CCCNc1nc(NCC)nc(OC)n1	-4%	4%	-2%	11%	11%	-18%
O=C1CC(/C=C/c2ccccc2)=Nc2ccccc2N1	12%	?	2µM*	2.7µM*	-5%	0.89µM*
O=C(Cn1nnc(-c2ccccc2F)n1)N1CCCCC1	15%	?	3.2µM*	?	/	2.5µM*
c1ccc(OCCSc2nnnn2C2CCCCC2)cc1	?	?	0.56µM*	2.1µM*	11µM*	1µM*
CC(=O)c1cccc(NC(=O)CCc2nc3cccnc3n2Cc2cccs2)c1	/	/	/	-10%	-18%	/
Cc1ccc(-c2ccc(SCC(=O)NCC3CCCO3)nn2)cc1 (stereo unspecified)	18%	2%	11%	17µM*	-1%	18%
CCOC(=O)c1c(C)[nH]c(C)c1S(=O)(=O)N(C)CC(=O)Nc1ccc(C)c(F)c1	/	/	/	-3%	/	/
CCOc1ccc(OCCn2nnc3ccccc3c2=O)cc1	15%	18µM*	3.5µM*	13µM*	16µM*	2.8µM*
O=C(NCCCn1ccnc1)c1cccc(Br)c1	-2%	-1%	9%	0%	/	-5%
COc1ccccc1N/N=C/c1ccc2c(c1)OCO2	14%	17%	10%	9.5µM*	-15%	1%
Nc1nc(Br)c2c(F)cccc2c1-c1ccccc1	-3%	0%	-3%	-12%	-1%	-2%

Screening data from PubChem.
